Experimental data taken from PubChem BioAssay AID1159580 (chemical genetic matrix, 2015).
Among all 5,500 compounds or so, about 2,000 (36%) were called active. Roughly 18% stayed inconclusive and do not appear here. Cut-off read from the data, not from the text of the source: active = normalized growth mostly below about 0.91 (no sharp cut-off); inconclusive = no clear call, values can overlap the other calls; inactive = mostly above about 0.92. The list shows a part of the results.

Test: chemical genetic growth profiling, strain panel (AID 1159580);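 note: tested at 20 µM; growth read once vehicle control cultures reached saturation at 30 °C; 1 = growth at the plate median or of vehicle wells; lower values mean less growth of the strain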
Conditions: growth OD

Measured: normalized growth

CC(C(=O)O)c1ccc(N2Cc3ccccc3C2=O)cc1 (configuration not stated)
inactive: S. cerevisiae deletion strains, locus YKL009W, strain mrt4, hits give low values 0.998 | S. cerevisiae deletion strains, locus YKL068W, hits give low values 1 | S. cerevisiae deletion strains, locus YKL085W, strain MDH1 (second series), hits give low values 0.99 | S. cerevisiae deletion strains, locus YKL085W, strain MDH1, hits give low values 0.99 | S. cerevisiae deletion strains, locus YKL160W, strain elf1, hits give low values 0.986 | S. cerevisiae deletion strains, locus YKL190W, strain CNB1, hits give low values 1.01 | S. cerevisiae deletion strains, locus YKR001C, strain vps1, hits give low values 0.976 | S. cerevisiae deletion strains, locus YKR026C, strain gcn3, hits give low values 0.986 | S. cerevisiae deletion strains, locus YKR091W, strain srl3, hits give low values 0.983 | S. cerevisiae deletion strains, locus YLL001W, strain dnm1, hits give low values 0.96 | S. cerevisiae deletion strains, locus YLL026W, hits give low values 0.988 | S. cerevisiae deletion strains, locus YLL041C, strain sdh2, hits give low values 0.99 | S. cerevisiae deletion strains, locus YLR027C, strain aat2, hits give low values 0.985 | S. cerevisiae deletion strains, locus YLR039C, strain RIC1, hits give low values 0.994 | S. cerevisiae deletion strains, locus YLR058C, strain SHM2, hits give low values 1.01 | S. cerevisiae deletion strains, locus YLR102C, strain apc9, hits give low values 0.992 | S. cerevisiae deletion strains, locus YLR113W, strain HOG1, hits give low values 0.984 | S. cerevisiae deletion strains, locus YLR221C, strain rsa3, hits give low values 0.928 | S. cerevisiae deletion strains, locus YLR258W, strain gsy2, hits give low values 0.976 | S. cerevisiae deletion strains, locus YLR262C, strain YPT6 (second series), hits give low values 0.966 | S. cerevisiae deletion strains, locus YLR262C, strain YPT6, hits give low values 1.03 | S. cerevisiae deletion strains, locus YLR268W, strain sec22, hits give low values 0.997 | S. cerevisiae deletion strains, locus YLR320W, strain mms22, hits give low values 0.918 | S. cerevisiae deletion strains, locus YLR330W, strain CHS5, hits give low values 1.01 | S. cerevisiae deletion strains, locus YLR342W, strain FKS1 (second series), hits give low values 1.01 | S. cerevisiae deletion strains, locus YLR342W, strain FKS1, hits give low values 0.981 | S. cerevisiae deletion strains, locus YLR357W, strain rsc2, hits give low values 0.957 | S. cerevisiae deletion strains, locus YLR370C, strain arc18, hits give low values 0.974 | S. cerevisiae deletion strains, locus YLR371W, strain rom2, hits give low values 0.995 | S. cerevisiae deletion strains, locus YLR384C, strain iki3, hits give low values 0.984 | S. cerevisiae deletion strains, locus YLR418C, strain cdc73, hits give low values 0.951 | S. cerevisiae deletion strains, locus YML016C, strain PPZ1, hits give low values 1.02 | S. cerevisiae deletion strains, locus YML032C, strain rad52, hits give low values 0.975 | S. cerevisiae deletion strains, locus YML120C, strain ndi1, hits give low values 0.934 | S. cerevisiae deletion strains, locus YML124C, strain tub3, hits give low values 0.993 | S. cerevisiae deletion strains, locus YMR058W, strain fet3, hits give low values 0.984 | S. cerevisiae deletion strains, locus YMR078C, strain ctf18, hits give low values 0.995 | S. cerevisiae deletion strains, locus YMR125W, strain sto1, hits give low values 0.973 | S. cerevisiae deletion strains, locus YMR129W, hits give low values 0.986 | S. cerevisiae deletion strains, locus YMR205C, strain PFK2, hits give low values 0.98 | S. cerevisiae deletion strains, locus YMR223W, strain ubp8, hits give low values 0.98 | S. cerevisiae deletion strains, locus YMR231W, strain pep5, hits give low values 0.988 | S. cerevisiae deletion strains, locus YMR307W, strain GAS1, hits give low values 1.07 | S. cerevisiae deletion strains, locus YNL067W, strain RPL9B, hits give low values 1.01 | S. cerevisiae deletion strains, locus YNL071W, strain lat1, hits give low values 0.999 | S. cerevisiae deletion strains, locus YNL153C, strain GIM3, hits give low values 1.01 | S. cerevisiae deletion strains, locus YNL183C, strain NPR1, hits give low values 0.941 | S. cerevisiae deletion strains, locus YNL209W, strain ssb2, hits give low values 0.973 | S. cerevisiae deletion strains, locus YNL233W, strain BNI4, hits give low values 1.01 | S. cerevisiae deletion strains, locus YNL248C, strain rpa49, hits give low values 0.968 | S. cerevisiae deletion strains, locus YNL250W, strain rad50, hits give low values 1.01 | S. cerevisiae deletion strains, locus YNL271C, strain bni1, hits give low values 0.984 | S. cerevisiae deletion strains, locus YNL298W, strain CLA4, hits give low values 0.981 | S. cerevisiae deletion strains, locus YNL307C, strain MCK1, hits give low values 0.986 | S. cerevisiae deletion strains, locus YNL322C, strain KRE1, hits give low values 1.01 | S. cerevisiae deletion strains, locus YNR049C, strain mso1, hits give low values 0.987 | S. cerevisiae deletion strains, locus YNR052C, strain pop2, hits give low values 0.989 | S. cerevisiae deletion strains, locus YOL006C, strain TOP1, hits give low values 0.975 | S. cerevisiae deletion strains, locus YOL012C, strain htz1 1.17 | S. cerevisiae deletion strains, locus YOL147C, strain pex11, hits give low values 0.991 | S. cerevisiae deletion strains, locus YOR001W, strain rrp6, hits give low values 0.981 | S. cerevisiae deletion strains, locus YOR061W, strain CKA2, hits give low values 1.02 | S. cerevisiae deletion strains, locus YOR069W, strain VPS5, hits give low values 1.01 | S. cerevisiae deletion strains, locus YOR070C, strain gyp1, hits give low values 0.982 | S. cerevisiae deletion strains, locus YOR080W, strain dia2, hits give low values 0.987 | S. cerevisiae deletion strains, locus YOR083W, strain WHI5, hits give low values 0.965 | S. cerevisiae deletion strains, locus YOR106W, strain vam3, hits give low values 0.957 | S. cerevisiae deletion strains, locus YOR136W, strain idh2, hits give low values 0.991 | S. cerevisiae deletion strains, locus YOR144C, strain elg1, hits give low values 0.995 | S. cerevisiae deletion strains, locus YOR184W, strain ser1, hits give low values 0.963 | S. cerevisiae deletion strains, locus YOR231W, strain MKK1, hits give low values 0.973 | S. cerevisiae deletion strains, locus YOR265W, strain rbl2, hits give low values 0.982 | S. cerevisiae deletion strains, locus YOR270C, strain vph1, hits give low values 1.03 | S. cerevisiae deletion strains, locus YOR290C, strain snf2, hits give low values 0.917 | S. cerevisiae deletion strains, locus YOR316C, strain cot1, hits give low values 0.998 | S. cerevisiae deletion strains, locus YPL051W, strain arl3, hits give low values 0.995 | S. cerevisiae deletion strains, locus YPL078C, strain atp4, hits give low values 0.984 | S. cerevisiae deletion strains, locus YPL106C, strain sse1, hits give low values 0.984 | S. cerevisiae deletion strains, locus YPL240C, strain hsp82, hits give low values 0.99 | S. cerevisiae deletion strains, locus YPL256C, strain CLN2, hits give low values 0.984 | S. cerevisiae deletion strains, locus YPR119W, strain clb2, hits give low values 0.993 | S. cerevisiae deletion strains, locus YPR141C, strain kar3, hits give low values 1.01 | S. cerevisiae deletion strains, locus YPR163C, strain tif3, hits give low values 0.996 | S. cerevisiae deletion strains, locus YPR167C, strain met16, hits give low values 0.982 | S. cerevisiae deletion strains, strain wtn01, hits give low values 0.987 | S. cerevisiae strains, strain wild type, hits give low values 1.01
active: S. cerevisiae deletion strains, locus YNL322C, strain KRE1 (second series), hits give low values 0.818
